The text below walks through data of the OligoGym collection.

What all share (assay): pooled miR-30 sensor sort-seq; sequence = guide strand
Holding throughout (conditions): shRNA

The target in experiment [1] is SASH1.
Experiment [2] has as its target SC5DL.
The target of experiment [3] is SCAF4.
Experiment [4] concerns the target SASH3.
The target in experiment [5] is SCGB1D4.
In experiment [6] the target is SEZ6L.
For experiment [7], the target named is SH3YL1.
Experiment [8] deals with SLC20A1.
The target in experiment [9] is SLC22A7.
For experiment [10], the target named is SLC25A25.
The target in experiment [11] is SLC50A1.
Experiment [12] has as its target SLC7A11.
The target of experiment [13] is SLITRK5.
The target in experiment [14] is SLITRK3.
Note: reference of the scale not given here.

In the case of TAGATGAACTTGAACGTGCCGA, the sensor-assay potency score (higher = more potent) in experiment [1] was 0.105.

Consider TAAACTTAATCTCTCGACGGAC, for which the sensor-assay potency score (higher = more potent) in experiment [2] was -0.573.

In experiment [1], TTTTAGGTTAATCCGATCCAGG showed a sensor-assay potency score (higher = more potent) of -1.32.

In [2], TTTACTATGTATCTTGACTGTA displayed a sensor-assay potency score (higher = more potent) of -0.0112.

TAGTACTGCAAACACTTGCAGT: in experiment [3], the sensor-assay potency score (higher = more potent) was -0.842.

Take TGACCATCTGTAATCAGCCTTG: in experiment [4], the sensor-assay potency score (higher = more potent) was -0.932.

For the sequence TAACCTCTTAAACTTCACCGAC, the sensor-assay potency score (higher = more potent) in [1] was -0.612.

On to TTGACCATCATCATTAGCTGAA, for which the sensor-assay potency score (higher = more potent) in experiment [1] was 0.388.

TTTAATAGCAGCTTTAGTGATG registered a sensor-assay potency score (higher = more potent) in experiment [3] of -0.529.

As to TAAAAAAATAGTAATCTGCAAC, the sensor-assay potency score (higher = more potent) in experiment [2] was -0.802.

As to TTTCGTAGCATCCTGAGTCTCG, the sensor-assay potency score (higher = more potent) in [1] was 0.799.

In the case of TTATTAAGCACAATGATTCTTA, the sensor-assay potency score (higher = more potent) in experiment [2] was -0.0651.

For the sequence TTGAGCAGGAGGGTGGATGTGT, in experiment [4], the sensor-assay potency score (higher = more potent) is -0.276.

On to TATCTGATCGGTGCAGTGCTTC, for which, in experiment [5], the sensor-assay potency score (higher = more potent) was -0.707.

In [6], TCGGACGTGAACTCGATGCGGA registered a sensor-assay potency score (higher = more potent) of -0.799.

Consider TAGATGGTCAAGATGTCACTGT, for which, in [6], the sensor-assay potency score (higher = more potent) was -0.115.

Take TTGCATTGATTCGTTGTCCTTC: in [7], the sensor-assay potency score (higher = more potent) was 0.55.

On to TAGAGTAGAAGCCATATTGGTG, for which, in [8], the sensor-assay potency score (higher = more potent) is -0.743.

In experiment [8], TTCACGGTGCTATCTATGCTGG registered a sensor-assay potency score (higher = more potent) of -1.16.

TGAAGCTGTCCTCACACACTGG had a sensor-assay potency score (higher = more potent) in experiment [9] of -0.999.

With TCTGAGTGGTCGTACTCCCAGC, the sensor-assay potency score (higher = more potent) in [9] was -1.03.

In experiment [10], TAAATGACAACTTCTAACGTCC displayed a sensor-assay potency score (higher = more potent) of 0.0926.

For TCCACTGTGAACTCATCCGGGA, the sensor-assay potency score (higher = more potent) in [10] was -0.99.

In the case of TATAGGGATCTCTGAGTCGAAA, the sensor-assay potency score (higher = more potent) in experiment [11] is -1.32.

In turn, TATATGTGTAATGACCTCCAGA yielded a sensor-assay potency score (higher = more potent) in [12] of -0.907.

Sequence TTAATTAGCTGCATAACTCCAG yielded a sensor-assay potency score (higher = more potent) in experiment [12] of 0.313.

In experiment [13], TTATTCAAGAATAGCAGCTGGA showed a sensor-assay potency score (higher = more potent) of -0.212.

For the sequence TTTCTCGTAGGTCCTTTCCATG, the sensor-assay potency score (higher = more potent) in [14] is -1.36.

AATGACATTGTAATCTGCCTGC yielded a sensor-assay potency score (higher = more potent) in [14] of 0.274.

TAATACAGTGTGACACCTCTGC returned a sensor-assay potency score (higher = more potent) in [13] of 0.818.
